Data taken from PubChem BioAssay AID2291 (The Scripps Research Institute Molecular Screening Center, 2010).
Hit rate of the full screen: of about 16,000 compounds, about 75 (0.5%) were called active. The full list was thinned out, with actives kept by preference. Unmarked numbers belong to inactive results. No stated cut-off is given here; in the data, active means inhibition above about 30%; inactive means the rest.

The molecules below were run against Protein phosphatase methylesterase 1 (Homo sapiens) (UniProt Q9Y570) (assay: Maybridge compound blocking human PME-1 (AID 2291)). Conditions: recombinant PME-1, FP-Rh probe fluorescence polarization; at 9 µM; stronger effect = higher value.
Chain of Protein phosphatase methylesterase 1 (Homo sapiens) (Q9Y570 whole entry, looked up): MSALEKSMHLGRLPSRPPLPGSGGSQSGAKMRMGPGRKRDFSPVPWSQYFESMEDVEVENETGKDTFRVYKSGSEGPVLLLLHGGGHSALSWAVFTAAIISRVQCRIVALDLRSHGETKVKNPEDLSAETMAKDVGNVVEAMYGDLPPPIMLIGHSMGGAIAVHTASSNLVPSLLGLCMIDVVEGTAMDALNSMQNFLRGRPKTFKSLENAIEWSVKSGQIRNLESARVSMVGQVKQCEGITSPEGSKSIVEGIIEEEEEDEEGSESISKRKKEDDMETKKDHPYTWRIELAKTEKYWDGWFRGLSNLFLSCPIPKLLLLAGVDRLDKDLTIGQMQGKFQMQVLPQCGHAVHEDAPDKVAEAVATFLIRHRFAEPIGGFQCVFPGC

SMILES	inhibition
CCOC(=O)c1cnc2c(S(=O)(=O)C(C)C)csc2c1Sc1cccc(Cl)c1	3.84%
O=C(c1cc(-c2cccs2)on1)N1CCCCC1	-4.77%
O=C(CN1C(=O)/C(=C/c2ccccc2Cl)N=C1c1ccccc1)c1ccccc1	-14%
NC(=NC(=O)CCn1c(=O)oc2ccccc21)c1cc(Cl)cc(Cl)c1	-1.92%
CN(C)/C=C1/C(=O)NN=C1CSc1ccc(Cl)cc1	4.88%
CCCC1NC(=O)NC(C)=C1C(=O)OCC (stereo unspecified)	-4.5%
Cc1ccc(NC(=S)C(C#N)C(=O)N2CCCC2)c(C)c1 (stereo unspecified)	-4.1%
COc1c(Br)cc(C#N)cc1Br	7.88%
Cc1cccc(Cl)c1NC(=S)NCCNC(=O)OC(C)(C)C	-2.72%
CSC(=Nc1ccccc1C(F)(F)F)N1CCCC1	-2.33%
O=S(=O)(CCN1CCC(C(F)(F)F)CC1)c1ccccc1	5.79%
N#CCSc1ccc2ccccc2c1	3.36%
CCCCOC(=O)c1ccc(-c2ccccn2)s1	5.14%
COC(=O)c1scc(S(=O)(=O)Cc2ccco2)c1N/N=C(\C#N)S(=O)(=O)C(C)C	7.89%
CCOC(=O)c1c(-c2ccco2)csc1NC(=O)Nc1ccc(Cl)cc1	-41.9%
CC(C)(C)c1cc(C(=O)N/N=C/c2ccc([N+](=O)[O-])s2)n[nH]1	4.23%
O=C(NCc1cccnc1)c1cnc2ccccc2n1	3.18%
N#Cc1c(C(F)(F)F)cc(-c2cccs2)nc1N1CCCCC1	-3.16%
OC(COc1ccc(F)cc1)(c1ccccc1)c1ccccc1	2.52%
FC(F)(F)c1cccc(-n2c(-c3ccncc3)n[nH]c2=S)c1	-4.3%
COC(=O)c1ccccc1N(C)C(=O)c1cc(OC)c(OC)c(OC)c1	0.643%
O=[N+]([O-])c1ccc(C2CC2(Br)Br)cc1 (stereo unspecified)	0.49%

SMILES	inhibition
O/N=C/c1sccc1Oc1ccccc1	5.19%
C/C(=N\NC(N)=S)c1csc(-c2ccccc2)n1	4.41%
O=C(O)C1CC2CC1CCC2O (stereo unspecified)	4.17%
Cc1c(NC(=O)c2cccnc2)c(=O)n(-c2ccccc2)n1C	2.93%
Cc1ccc2oc(-c3cccs3)nc2c1	2.37%
O=C1c2ccc3c4c(ccc(c24)C(=O)N1c1ccccc1)C(=O)N(c1ccccc1)C3=O	5.87%
CCCN(CCC)S(=O)(=O)c1ccc(C(=O)O/N=C(\C)c2ccccc2O)cc1	0.391%
CCOC(=O)c1c(N/N=C\c2ccccc2O)n[nH]c1C	7.03%
CC1(NC(=O)OCc2ccccc2)CC1NC(=O)OCc1ccccc1 (stereo unspecified)	-1.61%
C/C(=N\NC(N)=S)c1cc2cc(Cl)ccc2o1	-1.43%
CCCCCCCCc1ccc(C(=O)O)cc1	1.13%
COc1ccccc1C1CCN(c2ccc([N+](=O)[O-])cn2)CC1	3.68%
CC(=O)Nc1cccc([N+](=O)[O-])c1	2.8%
COC(=O)c1cc(S(=O)(=O)NCc2csc(-c3cccs3)n2)oc1C	-1.1%
CCOC(=O)c1c(NC(=S)Nc2ccccc2)sc2c1CCN(C)C2	-2.27%
COc1ccc(/C=C(\NC(=O)c2ccccc2)C(=O)N/N=C/c2ccc3c(c2)OCO3)cc1	-5.56%
CSc1ccc(C(F)(F)F)cc1NC(=S)Nc1ccccc1	0.0132%
Nc1ccccc1SCc1cc([N+](=O)[O-])cc2c1OCOC2	5.44%
CCCc1c(C(=O)Nc2ccc(F)cc2)cnn1-c1ccccc1	3.87%
N#Cc1c(-c2cccs2)oc(-n2cccc2)c1-c1cc(Br)cs1	-56.1%
CN(Cc1nnc(-c2ccc3ccccc3c2)o1)c1nnc(C(F)(F)F)s1	3.28%
O=C1C(Cl)=C(Oc2cc(Cl)c(Cl)cc2Cl)C(=O)c2ccccc21	33.4% (active)

SMILES	inhibition
N#Cc1nccnc1N1CCN(c2ccccc2)CC1	1.69%
CC1CN=C(N(Cc2cccnc2)C(=O)Nc2ccc(Cl)c(Cl)c2)S1 (stereo unspecified)	-62.8%
CSc1nc(N)c2ccccc2n1	4.47%
Cc1cc(C)n(/N=c2\sc(-c3ccccc3)cn2C2CC3C=CC2C3)c(=O)c1C#N (stereo unspecified)	1.38%
CCOC(=O)C1=C(C)NC(=O)NC1c1ccc(-c2cccc([N+](=O)[O-])c2)o1 (stereo unspecified)	-24.2%
CCOC(=O)C(NC(=O)Nc1ccccc1)(Nc1ccccc1OC)C(F)(F)F (stereo unspecified)	-0.9%
O=S(=O)(c1ccccc1)c1cc(C(F)(F)F)cc(C(F)(F)F)c1	-0.142%
NC(CC(=O)O)c1ccccc1 (stereo unspecified)	6.22%
CS(=O)(=NC(=O)c1cc2ccccc2o1)c1ccc(Cl)cc1 (stereo unspecified)	4.96%
O=C(Oc1ccccc1N1CCCCC1)c1sc2ccccc2c1Cl	-0.751%
Cc1nc2cc3c(cc2s1)OCO3	-0.92%
CCOC(=O)CNC(=O)CCc1cc(OC)c(OC)c(OC)c1	6.62%
O=C1Nc2ccccc2C12NNC(=S)NN2	65.2% (active)
CC(=O)N1C=CC(c2c[nH]c3ccccc23)C=C1	-3.18%
O=S(=O)(c1ccc2c(c1)OCCO2)N1CCN(c2ccc(C(F)(F)F)cn2)CC1	27.1%
O=C(O)CSC(SCC(=O)O)c1ccc2c(c1)OCO2	-0.753%
Fc1ccc(COc2ccc(-c3nnco3)cc2)cc1	4.75%
Cc1c(-c2cnc(NC(=O)c3ccccc3)s2)sc2ccc(Cl)cc12	-9.03%
Cc1ccc(S(=O)(=O)NC(=O)NCCSCc2ccco2)cc1	5.18%
O=C(/C(=N\N=C\c1ccc2c(c1)OCO2)c1ccccc1)c1ccccc1	4.75%
Cc1ccc(/C=c2\sc3nc4ccccc4n3c2=O)o1	7.34%
COc1ccccc1NC(=O)c1ccc(C#Cc2ccccc2)o1	-10.2%
